# Experimental data: PubChem BioAssay AID1159580 (chemical genetic matrix, 2015)
# “And” between values parts separate entries of the source, which are not always exact repeats. Identical values can stand only once. Among all 5,500 compounds or so, about 2,000 (36%) were called active. About 18% were inconclusive and are not listed. No stated cut-off is given here; in the data, active means normalized growth mostly below about 0.91 (no sharp cut-off); inconclusive means no clear call, values can overlap the other calls; inactive means mostly above about 0.92. The list shows a part of the results. Where a structure was tested more than once in an assay, its records may differ in their call.
# Assay: chemical genetic growth profiling, strain panel (AID 1159580);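 further: tested at 20 µM; growth read once vehicle control cultures reached saturation at 30 °C; 1 = growth at the plate median or of vehicle wells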
# Conditions: growth OD
smiles,measurement,setting,value
CN1CCc2cccc3c2C1Cc1ccc(O)c(O)c1-3 (stereo not drawn),normalized growth,"S. cerevisiae deletion strains, locus YJR075W, strain HOC1, stronger effect = lower value",1 (inactive) and 0.35 (active)
same,normalized growth,"S. cerevisiae deletion strains, locus YKL009W, strain mrt4, stronger effect = lower value",1.01 (inactive)
same,normalized growth,"S. cerevisiae deletion strains, locus YKL068W, stronger effect = lower value",0.996 (inactive)
same,normalized growth,"S. cerevisiae deletion strains, locus YKL085W, strain MDH1 (second series), stronger effect = lower value",1 (inactive)
same,normalized growth,"S. cerevisiae deletion strains, locus YKL085W, strain MDH1, stronger effect = lower value",1 (inactive)
same,normalized growth,"S. cerevisiae deletion strains, locus YKL160W, strain elf1, stronger effect = lower value",0.871 (active)
same,normalized growth,"S. cerevisiae deletion strains, locus YKL190W, strain CNB1, stronger effect = lower value",1.01 (inactive)
same,normalized growth,"S. cerevisiae deletion strains, locus YKR001C, strain vps1, stronger effect = lower value",1 (inactive)
same,normalized growth,"S. cerevisiae deletion strains, locus YKR026C, strain gcn3, stronger effect = lower value",1.01 (inactive)
same,normalized growth,"S. cerevisiae deletion strains, locus YKR091W, strain srl3, stronger effect = lower value",0.993 (inactive)
same,normalized growth,"S. cerevisiae deletion strains, locus YLL001W, strain dnm1, stronger effect = lower value",0.967 (inactive)
same,normalized growth,"S. cerevisiae deletion strains, locus YLL026W, stronger effect = lower value",0.988 (inactive)
same,normalized growth,"S. cerevisiae deletion strains, locus YLL041C, strain sdh2, stronger effect = lower value",0.995 (inactive)
same,normalized growth,"S. cerevisiae deletion strains, locus YLR027C, strain aat2, stronger effect = lower value",0.918 (active)
same,normalized growth,"S. cerevisiae deletion strains, locus YLR039C, strain RIC1, stronger effect = lower value",1.04 (inactive)
same,normalized growth,"S. cerevisiae deletion strains, locus YLR058C, strain SHM2, stronger effect = lower value",1.01 (inactive)
same,normalized growth,"S. cerevisiae deletion strains, locus YLR102C, strain apc9, stronger effect = lower value",0.997 (inactive)
same,normalized growth,"S. cerevisiae deletion strains, locus YLR113W, strain HOG1, stronger effect = lower value",1.02 (inactive)
same,normalized growth,"S. cerevisiae deletion strains, locus YLR221C, strain rsa3, stronger effect = lower value",0.932 (inactive)
same,normalized growth,"S. cerevisiae deletion strains, locus YLR258W, strain gsy2, stronger effect = lower value",0.958 (inactive)
same,normalized growth,"S. cerevisiae deletion strains, locus YLR262C, strain YPT6 (second series), stronger effect = lower value",0.645 (active)
same,normalized growth,"S. cerevisiae deletion strains, locus YLR262C, strain YPT6, stronger effect = lower value",1.09 (inactive)
same,normalized growth,"S. cerevisiae deletion strains, locus YLR268W, strain sec22, stronger effect = lower value",1.01 (inactive)
same,normalized growth,"S. cerevisiae deletion strains, locus YLR320W, strain mms22, stronger effect = lower value",0.8 (active)
same,normalized growth,"S. cerevisiae deletion strains, locus YLR330W, strain CHS5, stronger effect = lower value",1.01 (inactive)
same,normalized growth,"S. cerevisiae deletion strains, locus YLR342W, strain FKS1 (second series), stronger effect = lower value",1.02 (inactive)
same,normalized growth,"S. cerevisiae deletion strains, locus YLR342W, strain FKS1, stronger effect = lower value",0.855 (active)
same,normalized growth,"S. cerevisiae deletion strains, locus YLR357W, strain rsc2, stronger effect = lower value",0.889 (inactive)
same,normalized growth,"S. cerevisiae deletion strains, locus YLR370C, strain arc18, stronger effect = lower value",0.96 (inactive)
same,normalized growth,"S. cerevisiae deletion strains, locus YLR371W, strain rom2, stronger effect = lower value",0.996 (inactive)
same,normalized growth,"S. cerevisiae deletion strains, locus YLR384C, strain iki3, stronger effect = lower value",1 (inactive)
same,normalized growth,"S. cerevisiae deletion strains, locus YLR418C, strain cdc73, stronger effect = lower value",1.01 (inactive)
same,normalized growth,"S. cerevisiae deletion strains, locus YML016C, strain PPZ1, stronger effect = lower value",1.01 (inactive)
same,normalized growth,"S. cerevisiae deletion strains, locus YML032C, strain rad52, stronger effect = lower value",0.99 (inactive)
same,normalized growth,"S. cerevisiae deletion strains, locus YML120C, strain ndi1, stronger effect = lower value",0.993 (inactive)
same,normalized growth,"S. cerevisiae deletion strains, locus YML124C, strain tub3, stronger effect = lower value",0.99 (inactive)
same,normalized growth,"S. cerevisiae deletion strains, locus YMR058W, strain fet3, stronger effect = lower value",0.573 (active)
same,normalized growth,"S. cerevisiae deletion strains, locus YMR078C, strain ctf18, stronger effect = lower value",0.988 (inactive)
same,normalized growth,"S. cerevisiae deletion strains, locus YMR125W, strain sto1, stronger effect = lower value",0.966 (inactive)
same,normalized growth,"S. cerevisiae deletion strains, locus YMR129W, stronger effect = lower value",1 (inactive)
same,normalized growth,"S. cerevisiae deletion strains, locus YMR205C, strain PFK2, stronger effect = lower value",0.93 (inactive)
same,normalized growth,"S. cerevisiae deletion strains, locus YMR223W, strain ubp8, stronger effect = lower value",0.994 (inactive)
same,normalized growth,"S. cerevisiae deletion strains, locus YMR231W, strain pep5, stronger effect = lower value",0.972 (inactive)
same,normalized growth,"S. cerevisiae deletion strains, locus YMR307W, strain GAS1, stronger effect = lower value",1.03 (inactive)
same,normalized growth,"S. cerevisiae deletion strains, locus YNL067W, strain RPL9B, stronger effect = lower value",0.998 (inactive)
same,normalized growth,"S. cerevisiae deletion strains, locus YNL071W, strain lat1, stronger effect = lower value",0.627 (active)
same,normalized growth,"S. cerevisiae deletion strains, locus YNL128W, strain TEP1, stronger effect = lower value",1.01 (inactive) and 0.937 (inactive)
same,normalized growth,"S. cerevisiae deletion strains, locus YNL153C, strain GIM3, stronger effect = lower value",1 (inactive)
same,normalized growth,"S. cerevisiae deletion strains, locus YNL175C, strain NOP13, stronger effect = lower value",0.96 (inactive)
same,normalized growth,"S. cerevisiae deletion strains, locus YNL183C, strain NPR1, stronger effect = lower value",0.984 (inactive)
same,normalized growth,"S. cerevisiae deletion strains, locus YNL197C, strain WHI3, stronger effect = lower value",0.931 (inactive)
same,normalized growth,"S. cerevisiae deletion strains, locus YNL209W, strain ssb2, stronger effect = lower value",0.808 (active)
same,normalized growth,"S. cerevisiae deletion strains, locus YNL224C, strain SQS1, stronger effect = lower value",1.05 (inactive)
same,normalized growth,"S. cerevisiae deletion strains, locus YNL233W, strain BNI4, stronger effect = lower value",1.01 (inactive)
same,normalized growth,"S. cerevisiae deletion strains, locus YNL248C, strain rpa49, stronger effect = lower value",0.858 (active)
same,normalized growth,"S. cerevisiae deletion strains, locus YNL250W, strain rad50, stronger effect = lower value",1.01 (inactive)
same,normalized growth,"S. cerevisiae deletion strains, locus YNL271C, strain bni1, stronger effect = lower value",0.985 (inactive)
same,normalized growth,"S. cerevisiae deletion strains, locus YNL298W, strain CLA4, stronger effect = lower value",0.992 (inactive)
same,normalized growth,"S. cerevisiae deletion strains, locus YNL307C, strain MCK1, stronger effect = lower value",0.991 (inactive)
same,normalized growth,"S. cerevisiae deletion strains, locus YNL322C, strain KRE1 (second series), stronger effect = lower value",1.01 (inactive)
same,normalized growth,"S. cerevisiae deletion strains, locus YNR049C, strain mso1, stronger effect = lower value",0.98 (inactive)
same,normalized growth,"S. cerevisiae deletion strains, locus YNR052C, strain pop2, stronger effect = lower value",0.987 (inactive)
same,normalized growth,"S. cerevisiae deletion strains, locus YOL006C, strain TOP1, stronger effect = lower value",0.926 (inactive)
same,normalized growth,"S. cerevisiae deletion strains, locus YOL012C, strain htz1",1.12 (inactive)
same,normalized growth,"S. cerevisiae deletion strains, locus YOL147C, strain pex11, stronger effect = lower value",0.992 (inactive)
same,normalized growth,"S. cerevisiae deletion strains, locus YOR001W, strain rrp6, stronger effect = lower value",0.944 (inactive)
same,normalized growth,"S. cerevisiae deletion strains, locus YOR061W, strain CKA2, stronger effect = lower value",1.02 (inactive)
same,normalized growth,"S. cerevisiae deletion strains, locus YOR069W, strain VPS5, stronger effect = lower value",1.01 (inactive)
same,normalized growth,"S. cerevisiae deletion strains, locus YOR070C, strain gyp1, stronger effect = lower value",0.864 (active)
same,normalized growth,"S. cerevisiae deletion strains, locus YOR080W, strain dia2, stronger effect = lower value",0.993 (inactive)
same,normalized growth,"S. cerevisiae deletion strains, locus YOR083W, strain WHI5 (second series), stronger effect = lower value",0.815 (active)
same,normalized growth,"S. cerevisiae deletion strains, locus YOR083W, strain WHI5, stronger effect = lower value",0.875 (active)
same,normalized growth,"S. cerevisiae deletion strains, locus YOR106W, strain vam3, stronger effect = lower value",0.607 (active)
same,normalized growth,"S. cerevisiae deletion strains, locus YOR136W, strain idh2, stronger effect = lower value",0.987 (inactive)
same,normalized growth,"S. cerevisiae deletion strains, locus YOR144C, strain elg1, stronger effect = lower value",0.998 (inactive)
same,normalized growth,"S. cerevisiae deletion strains, locus YOR184W, strain ser1, stronger effect = lower value",1.02 (inactive)
same,normalized growth,"S. cerevisiae deletion strains, locus YOR231W, strain MKK1, stronger effect = lower value",1.06 (inactive)
same,normalized growth,"S. cerevisiae deletion strains, locus YOR265W, strain rbl2, stronger effect = lower value",0.91 (active)
same,normalized growth,"S. cerevisiae deletion strains, locus YOR270C, strain vph1, stronger effect = lower value",0.597 (active)
same,normalized growth,"S. cerevisiae deletion strains, locus YOR290C, strain snf2, stronger effect = lower value",0.979 (inactive)
same,normalized growth,"S. cerevisiae deletion strains, locus YOR316C, strain cot1, stronger effect = lower value",0.992 (inactive)
same,normalized growth,"S. cerevisiae deletion strains, locus YPL051W, strain arl3, stronger effect = lower value",0.746 (active)
same,normalized growth,"S. cerevisiae deletion strains, locus YPL078C, strain atp4, stronger effect = lower value",0.988 (inactive)
same,normalized growth,"S. cerevisiae deletion strains, locus YPL106C, strain sse1, stronger effect = lower value",0.94 (inactive)
same,normalized growth,"S. cerevisiae deletion strains, locus YPL240C, strain hsp82, stronger effect = lower value",1.01 (inactive)
same,normalized growth,"S. cerevisiae deletion strains, locus YPL241C, strain CIN2, stronger effect = lower value",0.311 (active)
same,normalized growth,"S. cerevisiae deletion strains, locus YPL256C, strain CLN2, stronger effect = lower value",1.06 (inactive)
same,normalized growth,"S. cerevisiae deletion strains, locus YPR119W, strain clb2, stronger effect = lower value",0.994 (inactive)
same,normalized growth,"S. cerevisiae deletion strains, locus YPR141C, strain kar3, stronger effect = lower value",0.997 (inactive)
same,normalized growth,"S. cerevisiae deletion strains, locus YPR163C, strain tif3, stronger effect = lower value",0.986 (inactive)
same,normalized growth,"S. cerevisiae deletion strains, locus YPR167C, strain met16, stronger effect = lower value",0.998 (inactive)
same,normalized growth,"S. cerevisiae deletion strains, strain wtn01, stronger effect = lower value",1 (inactive)
same,normalized growth,"S. cerevisiae strains, strain wild type, stronger effect = lower value",1.01 (inactive)
